Data as given in the supplement of paper PMC8007513.
Where a name gives a salt, the structure may show the parent alone. ± gives the standard error. Among all 1,300 compounds or so, about 130 (10%) showed an effect of 50% or more. For the sample, strong results were picked, then their nearest neighbours and some compounds at random.

System: Trichoderma virens ATCC 9645
Experiment: growth yield (OD600) with compound + IPBC relative to untreated control; higher = less growth inhibition
Settings: compound concentration: 100 uM, IPBC concentration: 200 ng/ml
How it was run: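 Trichoderma virens ATCC 9645 spores at 15,000 spores ml^−1 in potato dextrose broth were exposed in 96-well plates to library compounds at 100 μM final, with or without a biocide at 200 ng ml^−1. After growth at 30 °C, OD600 was read at 40 h and 72 h. Values are growth relative to the control without either agent, averaged over duplicate screens.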

Structure (SMILES)	growth yield (40 h) [%]	growth yield (72 h) [%]
CCCCc1oc2ccc(NS(C)(=O)=O)cc2c1C(=O)c1ccc(OCCCN(CCCC)CCCC)cc1 [Dronedarone hydrochloride] + CCCCNC(=O)OCC#CI [3-iodo-2-propynyl butylcarbamate (IPBC)]	6.51 ± 0.16	3.25 ± 0.32
CCCCc1oc2ccccc2c1C(=O)c1cc(I)c(OCCN(CC)CC)c(I)c1 [Amiodarone hydrochloride] + CCCCNC(=O)OCC#CI [3-iodo-2-propynyl butylcarbamate (IPBC)]	2.06 ± 0.16	2.41 ± 0.1
CC1(C)S[C@@H]2[C@H](NC(=O)Cc3ccccc3)C(=O)N2[C@H]1C(=O)O [Benzathine benzylpenicillin] + CCCCNC(=O)OCC#CI [3-iodo-2-propynyl butylcarbamate (IPBC)]	102 ± 12	98 ± 9.9
CC1(C)S[C@@H]2[C@H](NC(=O)Cc3ccccc3)C(=O)N2[C@H]1C(=O)O [Benzylpenicillin sodium] + CCCCNC(=O)OCC#CI [3-iodo-2-propynyl butylcarbamate (IPBC)]	82.1 ± 6.2	97.1 ± 6.1
Cc1c(NC(C)C)c(=O)n(-c2ccccc2)n1C [Isopyrin hydrochloride] + CCCCNC(=O)OCC#CI [3-iodo-2-propynyl butylcarbamate (IPBC)]	87 ± 2.5	91.24 ± 0.63
CCCCc1ncc(/C=C(\Cc2cccs2)C(=O)O)n1Cc1ccc(C(=O)O)cc1 [Eprosartan mesylate] + CCCCNC(=O)OCC#CI [3-iodo-2-propynyl butylcarbamate (IPBC)]	112 ± 9.7	109 ± 4.1
CCCCC1=NC2(CCCC2)C(=O)N1Cc1ccc(-c2ccccc2-c2nnn[nH]2)cc1 [Irbesartan] + CCCCNC(=O)OCC#CI [3-iodo-2-propynyl butylcarbamate (IPBC)]	96.6 ± 6.7	95.8 ± 3.5
Cc1c(N)c(=O)n(-c2ccccc2)n1C [Ampyrone] + CCCCNC(=O)OCC#CI [3-iodo-2-propynyl butylcarbamate (IPBC)]	104 ± 3.8	105 ± 1.8
OC(CNCC(O)C1CCc2cc(F)ccc2O1)C1CCc2cc(F)ccc2O1 (stereo unspecified) [Nebivolol hydrochloride] + CCCCNC(=O)OCC#CI [3-iodo-2-propynyl butylcarbamate (IPBC)]	11.3 ± 4.3	63.7 ± 18
COCCOC(=O)C1=C(C)NC(C)=C(C(=O)OC(C)C)C1c1cccc([N+](=O)[O-])c1 (stereo unspecified) [Nimodipine] + CCCCNC(=O)OCC#CI [3-iodo-2-propynyl butylcarbamate (IPBC)]	79.7 ± 7.9	87.3 ± 1.3
CCCCOc1cc(C(=O)NCCN(CC)CC)c2ccccc2n1 [Dibucaine] + CCCCNC(=O)OCC#CI [3-iodo-2-propynyl butylcarbamate (IPBC)]	85 ± 1.4	94.18 ± 0.21
C=CC1=C(C(=O)O)N2C(=O)[C@@H](NC(=O)/C(=N\OCC(=O)O)c3csc(N)n3)[C@H]2SC1 [Cefixime] + CCCCNC(=O)OCC#CI [3-iodo-2-propynyl butylcarbamate (IPBC)]	104.8 ± 0.64	103
CCN(C(C)=O)c1cccc(-c2ccnc3c(C#N)cnn23)c1 [Zaleplon] + CCCCNC(=O)OCC#CI [3-iodo-2-propynyl butylcarbamate (IPBC)]	81.009 ± 1e-14	88.94 ± 0.42
C[N+]12CCC(CC1)C(OC(=O)C(O)(c1ccccc1)c1ccccc1)C2 (stereo unspecified) [Clidinium bromide] + CCCCNC(=O)OCC#CI [3-iodo-2-propynyl butylcarbamate (IPBC)]	95.8 ± 11	95.8 ± 6.6
CCOC(=O)C1=C(C)NC(C)=C(C(=O)OC)C1c1cccc([N+](=O)[O-])c1 (stereo unspecified) [Nitrendipine] + CCCCNC(=O)OCC#CI [3-iodo-2-propynyl butylcarbamate (IPBC)]	79.58 ± 0.48	85.7 ± 1.1
CC1=Nc2ccc(Cl)cc2S(=O)(=O)N1 [Diazoxide] + CCCCNC(=O)OCC#CI [3-iodo-2-propynyl butylcarbamate (IPBC)]	97.4 ± 4	100.8 ± 0.94
CC(C)(C(=O)O)c1ccc(C(O)CCCN2CCC(C(O)(c3ccccc3)c3ccccc3)CC2)cc1 (stereo unspecified) [Fexofenadine hydrochloride] + CCCCNC(=O)OCC#CI [3-iodo-2-propynyl butylcarbamate (IPBC)]	89.3 ± 5.4	95.5 ± 7.2
c1ccc(CN(CC2=NCCN2)c2ccccc2)cc1 [Antazoline hydrochloride] + CCCCNC(=O)OCC#CI [3-iodo-2-propynyl butylcarbamate (IPBC)]	82.76 ± 0.79	94.28 ± 0.94
NC[C@@H]1O[C@@H](O[C@H]2[C@H](O)[C@@H](O[C@H]3O[C@H](CO)[C@@H](O)[C@H](N)[C@H]3O)[C@H](N)C[C@@H]2N)[C@@H](O)[C@H](O)[C@H]1O [Kanamycin A sulfate] + CCCCNC(=O)OCC#CI [3-iodo-2-propynyl butylcarbamate (IPBC)]	87.2 ± 9.4	93.4 ± 4.7

Structure (SMILES)	growth yield (40 h) [%]	growth yield (72 h) [%]
OC(c1ccccc1)(c1ccccc1)C1CCNCC1 [Azacyclonol] + CCCCNC(=O)OCC#CI [3-iodo-2-propynyl butylcarbamate (IPBC)]	80.06 ± 0.32	91.2 ± 1.5
C#C[C@]1(O)CC[C@H]2[C@@H]3CCC4=CC(=O)CC[C@]4(C)[C@H]3CC[C@@]21C [Ethisterone] + CCCCNC(=O)OCC#CI [3-iodo-2-propynyl butylcarbamate (IPBC)]	105 ± 2.7	105 ± 3.2
O=[N+]([O-])O[C@@H]1CO[C@H]2[C@@H]1OC[C@@H]2O [Isosorbide mononitrate] + CCCCNC(=O)OCC#CI [3-iodo-2-propynyl butylcarbamate (IPBC)]	88.2 ± 4	91.3 ± 4.1
NS(=O)(=O)c1cc2c(cc1Cl)N=C(CSCc1ccccc1)NS2(=O)=O [Benzthiazide] + CCCCNC(=O)OCC#CI [3-iodo-2-propynyl butylcarbamate (IPBC)]	89.9 ± 0.32	94.8 ± 1.3
CCCCCCCN(CC)CCCC(O)c1ccc(NS(C)(=O)=O)cc1 (stereo unspecified) [Ibutilide fumarate] + CCCCNC(=O)OCC#CI [3-iodo-2-propynyl butylcarbamate (IPBC)]	85 ± 1.4	88.1 ± 0.63
O=C(NCCN1CCOCC1)c1ccc(Cl)cc1 [Moclobemide] + CCCCNC(=O)OCC#CI [3-iodo-2-propynyl butylcarbamate (IPBC)]	81.6 ± 4.8	89.7 ± 2
COC(=O)C1=C(C)NC(C)=C(C(=O)OCCN(C)Cc2ccccc2)C1c1cccc([N+](=O)[O-])c1 (stereo unspecified) [Nicardipine hydrochloride] + CCCCNC(=O)OCC#CI [3-iodo-2-propynyl butylcarbamate (IPBC)]	73.1 ± 1.6	94.7 ± 2.2
CCCCc1nc(Cl)c(CO)n1Cc1ccc(-c2ccccc2-c2nnn[nH]2)cc1 [Losartan] + CCCCNC(=O)OCC#CI [3-iodo-2-propynyl butylcarbamate (IPBC)]	98.3 ± 6.2	96.7 ± 5.7
O=C(OCC(O)CO)c1ccccc1Nc1ccnc2cc(Cl)ccc12 (stereo unspecified) [Glafenine hydrochloride] + CCCCNC(=O)OCC#CI [3-iodo-2-propynyl butylcarbamate (IPBC)]	84.3 ± 2.4	97.3 ± 1.3
CC[C@H]1OC(=O)[C@H](C)[C@@H](O[C@H]2C[C@@](C)(OC)[C@@H](O)[C@H](C)O2)[C@H](C)[C@@H](O[C@@H]2O[C@H](C)C[C@H](N(C)C)[C@H]2O)[C@](C)(O)C[C@@H](C)/C(=N\OCOCCOC)[C@H](C)[C@@H](O)[C@]1(C)O [Roxithromycin] + CCCCNC(=O)OCC#CI [3-iodo-2-propynyl butylcarbamate (IPBC)]	97.2 ± 9.5	96.4 ± 4.3
NC(=O)c1cccnc1 [Nicotinamide] + CCCCNC(=O)OCC#CI [3-iodo-2-propynyl butylcarbamate (IPBC)]	106 ± 4.8	101.4 ± 0.94
COC(=O)C1=C(C)NC(C)=C(C(=O)OCC(C)C)C1c1ccccc1[N+](=O)[O-] (stereo unspecified) [Nisoldipine] + CCCCNC(=O)OCC#CI [3-iodo-2-propynyl butylcarbamate (IPBC)]	41.3 ± 8.3	34.71 ± 0.1
CC(C)(C)c1ccc(C(O)CCCN2CCC(C(O)(c3ccccc3)c3ccccc3)CC2)cc1 (stereo unspecified) [Terfenadine] + CCCCNC(=O)OCC#CI [3-iodo-2-propynyl butylcarbamate (IPBC)]	47.2 ± 9.1	90.09 ± 0.73
COC(=O)C1=C(C)NC(C)=C(C(=O)OC)C1c1ccccc1[N+](=O)[O-] [Nifedipine] + CCCCNC(=O)OCC#CI [3-iodo-2-propynyl butylcarbamate (IPBC)]	42.41 ± 0.16	55.48 ± 0.52
C=CCN1CCCC1CNC(=O)c1cc2nn[nH]c2cc1OC (stereo unspecified) [Alizapride hydrochloride] + CCCCNC(=O)OCC#CI [3-iodo-2-propynyl butylcarbamate (IPBC)]	111.5 ± 0.32	107
CN(CCOc1ccc(NS(C)(=O)=O)cc1)CCc1ccc(NS(C)(=O)=O)cc1 [Dofetilide] + CCCCNC(=O)OCC#CI [3-iodo-2-propynyl butylcarbamate (IPBC)]	88.79 ± 0.79	90.3 ± 2
Clc1cc(Cl)c(OCC#CI)cc1Cl [Haloprogin] + CCCCNC(=O)OCC#CI [3-iodo-2-propynyl butylcarbamate (IPBC)]	5.24 ± 0.48	2.83 ± 1.6
CCCCOc1cc(C(=O)OCCN(CC)CC)ccc1N [Benoxinate hydrochloride] + CCCCNC(=O)OCC#CI [3-iodo-2-propynyl butylcarbamate (IPBC)]	84.82 ± 0.64	91.24 ± 0.63
CCOC(=O)C1=C(C)NC(C)=C(C(=O)OC)C1c1cccc(Cl)c1Cl (stereo unspecified) [Felodipine] + CCCCNC(=O)OCC#CI [3-iodo-2-propynyl butylcarbamate (IPBC)]	77.5 ± 8.3	92.9 ± 1.9
